Our source for the z-score values is PubChem BioAssay AID488969 (Vanderbilt High Throughput Screening Facility, 2010).

Over roughly 110,000 compounds, “z-score” has its median near -0.1; the highest 2% begin near 2. The sample as a whole holds a higher share of the highest values than the screen did. Calls of active or inactive are those of the source.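 How the source made its calls: active means z-score in the third read window above 3 or below -3; inactive means the rest.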

In this experiment the target is Metabotropic glutamate receptor 8 (Rattus norvegicus) (UniProt P70579). Description: rat mGluR8 modulators via GIRK flux, primary screen, cell-based, thallium flux, HTS (AID 488969). The conditions noted are these: HEK293 rat mGluR8, GIRK (G protein-gated inwardly rectifying potassium channel) thallium flux, FluoZin2; at 10 µM; stronger effect = higher value; submaximal glutamate (EC20) added with thallium.
Chain of Metabotropic glutamate receptor 8 (Rattus norvegicus) (P70579 whole entry, looked up): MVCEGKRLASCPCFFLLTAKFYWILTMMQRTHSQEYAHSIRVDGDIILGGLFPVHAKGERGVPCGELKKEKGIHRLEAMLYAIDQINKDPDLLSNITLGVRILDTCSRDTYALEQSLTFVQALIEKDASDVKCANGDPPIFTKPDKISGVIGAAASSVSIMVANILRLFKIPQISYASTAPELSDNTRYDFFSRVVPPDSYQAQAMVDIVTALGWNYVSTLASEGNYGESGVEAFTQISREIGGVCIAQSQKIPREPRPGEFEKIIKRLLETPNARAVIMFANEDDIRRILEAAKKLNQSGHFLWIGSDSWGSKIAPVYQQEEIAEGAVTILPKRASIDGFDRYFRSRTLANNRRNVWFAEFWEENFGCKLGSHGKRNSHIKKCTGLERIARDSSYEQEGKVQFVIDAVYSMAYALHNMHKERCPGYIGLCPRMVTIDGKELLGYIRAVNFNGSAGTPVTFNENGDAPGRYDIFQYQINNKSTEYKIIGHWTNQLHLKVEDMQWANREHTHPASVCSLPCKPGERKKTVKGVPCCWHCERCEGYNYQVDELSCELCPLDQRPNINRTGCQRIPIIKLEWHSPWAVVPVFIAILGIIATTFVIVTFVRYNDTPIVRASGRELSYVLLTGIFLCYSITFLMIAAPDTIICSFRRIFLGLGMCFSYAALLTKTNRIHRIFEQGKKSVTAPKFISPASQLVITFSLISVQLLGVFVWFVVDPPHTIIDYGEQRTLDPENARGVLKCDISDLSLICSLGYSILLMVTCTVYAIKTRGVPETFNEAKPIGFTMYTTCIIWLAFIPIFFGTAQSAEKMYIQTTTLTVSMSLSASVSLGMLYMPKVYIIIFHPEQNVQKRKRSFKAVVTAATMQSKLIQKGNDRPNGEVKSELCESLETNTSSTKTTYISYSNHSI
`CNC(=O)NC(=O)CSc1nc2ccccc2n1CCOC` returned a z-score of -0.465.

`COc1cccc(NS(=O)(=O)c2ccc(NC(C)=O)cc2)c1`: the z-score was -0.261.

Compound `CCOP(=O)(O)c1ccccc1OCCCCCOc1ccccc1P(=O)(O)OCC` returned a z-score of -0.285.

The compound `COc1ccc(S(=O)(=O)NCCCCCC(=O)NCCCN2CCOCC2)cc1` displayed a z-score of 2.89.

On to `O=C(NC1CCCCC1)C(c1ccccc1)N(Cc1ccco1)C(=O)Cn1cnc2ccccc21` (stereo not given), for which the z-score is -1.29.

Turning to `CCOc1cc(C=O)c(Br)cc1OC1CCCC1`, the z-score was 0.0863.

In turn, `O=c1/c(=C/c2ccccn2)sc2nc3ccccc3n12` registered a z-score of 0.539.

In the case of `CCN(CC)c1ccc(NC(=O)/C=C\c2ccccc2Cl)cc1`, the z-score is -0.341.

As to `COc1ccc(/C=C/C(=O)Nc2ccc(N3CCOCC3)cc2)cc1`, the z-score amounted to -0.219.

Compound `COc1ccc(NC(=O)C2CCN(C(=O)c3cccs3)CC2)cc1` yielded a z-score of 0.195.

`CCCCCCc1cc2cc(C(N)=O)c(=N)oc2cc1O` yielded a z-score of -1.44.

Take `Cc1ccccc1C(=O)Nc1nnc(-c2ccc(F)cc2)o1`: the z-score is -0.035.

Regarding `CN1CCN(CCCNC(=O)c2cn(C3CCCCC3)c(=O)c3c2c2ccccc2n3C)CC1`, the z-score was -0.464.

In turn, `Cc1cc(C)c(NC(=O)c2ccccc2N(C)S(C)(=O)=O)c(C)c1` had a z-score of 0.0701.

`CCc1nc(SCC(=O)Nc2c(C)n(C)n(-c3ccccc3)c2=O)n[nH]1`: the z-score is -0.584.

As to `O=c1ccn(-c2cccc(C(F)(F)F)c2)nc1-c1ccn(-c2ccccc2)n1`, the z-score is -0.401.

`CC(C)(C)c1ccc(OCc2ccc(C(=O)N/N=C/c3ccc([N+](=O)[O-])cc3)o2)cc1` returned a z-score of -0.4.

`CCCCOc1c(Br)cc(/C=N/O)cc1OCC` showed a z-score of 2.8.

The compound `CCOC(=O)c1c(-c2ccc(C)o2)csc1NC(=O)COC(=O)c1cccs1` showed a z-score of 0.191.

Regarding `O=C(CCC(NC(=O)OCc1ccccc1)C(=O)OCC(=O)N1CCCCC1)OCC(=O)N1CCCCC1` (stereo not given), the z-score is 0.254.

`CCOC(=O)/C(C#N)=C/NC(=O)NC(C)(C)C` registered a z-score of 0.141.

As for `Cc1ccc(S(=O)(=O)NCCCCC(NC(=O)OC(C)(C)C)C(=O)O)cc1` (stereo not given) (tested in a mixture with another compound), the z-score stood at -0.148.

As for `COC(=O)c1c(NS(=O)(=O)c2ccc3ccccc3c2)sc2c1CCCC2`, the z-score is 0.384.

Turning to `Cc1ccc(S(=O)(=O)Nc2cccc3cccnc23)cc1`, the z-score came out at -0.731.

`Cc1cc(C)n(-c2ccc(C(=O)OCC(=O)Nc3ccc(S(=O)(=O)N4CCCCC4)cc3)cc2)n1` showed a z-score of -0.00692.

Consider `NC(N)=N/N=C/c1ccc(OCc2ccccc2)cc1`, for which the z-score stood at 0.177.

`O=C(NCC(c1cccnc1)N1CCN(c2ccccc2F)CC1)c1cccc(Cl)c1` (stereo not given) displayed a z-score of 0.459.

The compound `CCCCCn1c(SCC(=O)OC)nc2c1c(=O)[nH]c(=O)n2C` showed a z-score of 2.01.

In turn, `CCOc1ccc(NC(=O)c2ccco2)cc1` registered a z-score of -0.0362.

For the compound `Cc1ccccc1C(=O)NC(C(=O)Nc1nc2c(s1)CCCC2)C(C)C` (stereo not given), the z-score came to -0.323.

Compound `CC1CCCCC1NC(=S)NC(=O)c1ccccc1Br` (stereo not given) displayed a z-score of 0.799.

Take `COc1ccc(-c2noc(CCC(=O)NC3CCN(Cc4ccccc4)CC3)n2)cc1`: the z-score was 0.924.

As to `O=C(CSc1nnc2ccccn12)Nc1nsc(-c2ccccc2)n1`, the z-score is 3.63 (active).

With `Fc1ccc(/C=C2\CCCC3=C2NC(=S)NC3c2ccc(F)cc2)cc1` (stereo not given), the z-score worked out at -0.0195.

On to `CCCn1c(C)cc(=O)c2cc(NC(=O)c3cnccn3)ccc21`, for which the z-score is -0.106.

The compound `CC12CCC(C(=O)N(CC(O)CN3CCCCCC3)C1=O)C2(C)C` (stereo not given) displayed a z-score of 0.13.

On to `O=C(CCCCCN1C(=O)c2ccccc2C1=O)Nc1ccc(F)cc1`, for which the z-score was -0.0499.

Regarding `CCc1cccc(NC(=O)CSC2=NS(=O)(=O)c3ccccc32)c1`, the z-score is 3.52 (active).

`S=c1[nH]nc(C2CCCCC2)n1/N=C/c1cccs1` had a z-score of 2.48.

The compound `Cc1cccc(NC(=S)NCCc2c[nH]c3ccccc23)c1` returned a z-score of 0.201.

Regarding `CNC(=O)c1sc(-c2ccccc2)nc1C`, the z-score came out at -0.396.

`Cc1ccc(S(=O)(=O)N2CCCCC2)cc1NC(=O)CSc1ccc2c(c1)OCCO2` had a z-score of -0.361.

Regarding `Cn1nnnc1SCc1nnc(-c2ccc(F)cc2)o1`, the z-score was -0.226.

For the compound `CC(C)CCOP(=O)(c1ccc(N(C)C)cc1)C(O)c1ccccn1` (stereo not given), the z-score is 5.74 (active).

Compound `Cc1c(NC(=O)c2cc3nc(-c4ccc(Br)cc4)cc(C(F)(F)F)n3n2)c(=O)n(-c2ccccc2)n1C` came in with a z-score of -0.51.

Consider `Cc1cc(S(=O)(=O)n2cnc3cc([N+](=O)[O-])ccc32)ccc1Cl`, for which the z-score is -0.268.

For `O=C(Nc1ccccc1Oc1ccccc1)c1ccccc1F`, the z-score was -0.161.

For the compound `C=CCn1c(SCC(=O)c2cc(C)n(CCOC)c2C)nc2sc(C)c(C)c2c1=O`, the z-score was -0.255.

On to `Nc1cc2c(cc1C(=O)c1ccccc1)OCCO2`, for which the z-score is 0.199.

The compound `O=C(NNC(=O)c1cccs1)c1ccc(Br)o1` registered a z-score of -0.207.

As to `CCC(=O)Nc1ccc(C(=O)CSc2nnc(CNc3ccc(Cl)cc3)o2)cc1OC`, the z-score was -0.38.

`COc1ccc(S(=O)(=O)NNC(=O)c2cc3c4ccccc4n(C)c3s2)cc1` came in with a z-score of -0.127.

Regarding `O=C(Cc1csc(Nc2nc(=S)[nH]c3ccccc23)n1)NCc1ccc(Cl)cc1`, the z-score was 7.05 (active).

Take `COc1ccc(/C=N/OCC(=O)Nc2nc3ccccc3s2)cc1`: the z-score is -0.132.

`CCOC(=O)N1CCC(N2C(=O)c3cc(C(=O)NC4CCCCC4)ccc3C2O)CC1` (stereo not given) yielded a z-score of -0.198.

`CCOC(=O)c1sc(Nc2nc3c(F)cccc3s2)cc1C` showed a z-score of 0.23.

Regarding `COc1ccc(CNC(=O)CCc2c(C)nc3ncnn3c2C)cc1`, the z-score is 0.418.

For the compound `COc1cccc(N2CCN(CC(=O)C34CC5CC(CC(C5)C3)C4)CC2)c1`, the z-score is 0.0526.

`CS(=O)(=O)NCc1csc(-c2ccccc2)n1` registered a z-score of 2.26.

Compound `Cc1ccc(-c2cc(C(=O)Nc3cnn(C(C)C)c3)no2)cc1` had a z-score of 0.74.

The compound `O=C(CSc1nnc(CN2CCOCC2)n1-c1ccc(Cl)cc1)Nc1cc(Cl)ccc1O` came in with a z-score of -0.794.

With `Cc1cc(C)c(-n2c(C)cc(/C=C3/NC(=O)NC3=O)c2C)c(C)c1`, the z-score came to 2.07.

`COc1ccc(-n2cc(C(=O)O)c3ccccc3c2=O)cc1` returned a z-score of 2.28.

Take `O=C(NC(=Nc1ccccc1)N1CCOCC1)Nc1ccccc1`: the z-score was 2.94.

`CC(/C=N/NC(=O)c1ccc(CN2c3cccc4cccc(c34)S2(=O)=O)cc1)c1ccccc1` (stereo not given) yielded a z-score of -0.557.

With `O=C(NCc1ccc(Cl)cc1)C(=O)NCC1OCCN1C(=O)c1cccs1` (stereo not given), the z-score is -0.152.

In the case of `COCC(C)n1c(C)cc(C(=O)CSc2ccc(NC(C)=O)cc2)c1C` (stereo not given), the z-score is 0.445.

In turn, `COc1ccc(CCNc2oc(COc3ccccc3)nc2C#N)cc1` came in with a z-score of -0.509.

As to `COCCNC(=O)c1cc(-c2cccc(OC)c2)on1`, the z-score was -0.215.

Compound `Cc1ccc(-c2cc(N)n(Cc3ccc(Cl)cc3)n2)cc1` showed a z-score of -0.532.
